# “And” between values parts separate entries of the source, which are not always exact repeats. Equal values may be shown once. The source made the active and inactive calls.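 How the source made its calls, unless noted: active means compounds whose cell count with miR-34 switched on is under 0.7 times the count with it off; inactive means the rest.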
# Columns and labels:
# [1] = liver-stage malaria parasite growth inhibition, primary screen, cell-based, HepG2, luciferase luminescence, HepG2 viability (AID 624349; in the data active means parasite load remaining mostly below about 12%, no sharp cut-off; inactive means mostly above about 10%;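 further: 100% = mean of DMSO negative control wells on the same plate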); details: P. berghei liver stage in HepG2, luciferase luminescence, concentration not given here; parasite load remaining: stronger effect = lower value; viability: measured here: HepG2 viability without parasites
# [2] = stimulators of nuclear beta-catenin in C2C12, primary screen, imaging, WNT3A-conditioned medium, mouse C2C12, NPC library (AID 1117326; in the data active means nuclear beta-catenin stimulation mostly above about 4.2%, no sharp cut-off; inactive means mostly below about 10%); details: stronger effect = higher value
# [3] = stimulators of insulin release from INS-1E, primary screen, cell-based, 5 mM glucose, NPC library (AID 1117329;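 active means compound raises insulin release from rat beta cells at 5 mM glucose, no numeric limit stated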); details: rat INS-1E insulin secretion, at 10 µM, stronger effect = higher value
# [4] = growth inhibition of GSK3B-pretreated HCT116 cells – cell-based, CellTiter-Glo, 0.2 to 20 µM (AID 1117336;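 active means compounds lowering colon cancer cell viability after pretreatment blocking the GSK3B kinase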); details: HCT116 viability after GSK3B inhibitor, at 20 µM, stronger effect = higher value
# [5] = inhibition of endothelial tube formation, primary screen, imaging, VEGF stimulated, CD31 staining, tube area, NPC library (AID 1117340;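 active means compound that reduces growth-factor-driven endothelial tube area in a mixed cell culture, no cutoff stated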); details: VEGF-stimulated ADSC/ECFC co-culture, at 10 µM, stronger effect = higher value
# [6] = glucagon-like peptide 1 release enhancers, primary assay, NCI-H716 cell line, NPC library (AID 1117341;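 active means compound raises GLP1 secretion from the human gut endocrine cells, with no numeric limit stated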); details: NCI-H716 cells, at 10 µM, stronger effect = higher value
# [7] = HCT116 colon cancer cell growth inhibition, primary screen, CellTiter-Glo luminescence, NPC library (AID 1117342;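 active means compounds that lower survival of HCT116 colon cancer cells in the luminescence readout, no numeric limit stated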); details: at 20 µM (top of the series)
# [8] = CellTiter-Glo luminescent readout of SW480 viability loss, NPC library primary (AID 1117343;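 active means compounds that lower viability of the colon cancer cells in the luminescence readout, with no numeric limit stated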); details: CellTiter-Glo luminescence; at 20 µM (top of the series) unless noted
# [9] = decreased DLD-1 cellular survival, CellTiter-Glo luminescent readout, NPC compound collection, primary HTS (AID 1117346;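 active means compounds that lower survival of DLD-1 colon cancer cells in the luminescence readout, no cutoff given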); details: DLD-1 viability, CellTiter-Glo luminescence; at 20 µM (top of the series)
# [10] = differential killing of epithelial or mesenchymal cells, primary screen, imaging, PC-3E GFP, TEM4-18 mCherry, co-culture (AID 1345086;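 active means compounds killing one labelled cell type while sparing the other, by normalised counts and ratio limits, not self-fluorescent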;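 on all read-outs here: cells exposed to compound for 72 h before imaging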;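 on red/green cell ratio (normalised): normalised mesenchymal count divided by normalised epithelial count so high means epithelial killing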); details: imaging cell counts, at 1 µM; for red/green cell ratio (normalised): actives lie on both sides, counts scaled to control wells, 1 = unselective
# [11] = sensitizers of A549 cells to miR-34 induction, primary screen, imaging, A549 dox-inducible miR-34, nuclei and caspase counts (AID 1347080); details: A549 miR-34 inducible, Hoechst nuclei count, 48 h
# [12] = survival rescue of mitochondrial mutant cells in low glucose, primary screen, MELAS cybrids, Rieske KO mouse fibroblasts, CellTiter-Glo (AID 1508586;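 active means mean z-score across replicates of 1.96 or higher in either the MELAS or the Rieske mutant cell line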;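 further: z relative to plate mean and SD of compound and empty wells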)
# [13] = target: NAD(+) hydrolase SARM1 (Homo sapiens) (UniProt Q6SZW1); experiment: SARM1 TIR NADase inhibitors, cell lysate, NAD-Glo luminescence (AID 1508614;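 active means compound whose remaining NAD level is above about 45 nM, limit read from the data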); details: SAM-TIR HEK293T lysate NADase, at 1 µM, stronger effect = higher value
# Chain of NAD(+) hydrolase SARM1 (Homo sapiens) (Q6SZW1 whole entry, looked up): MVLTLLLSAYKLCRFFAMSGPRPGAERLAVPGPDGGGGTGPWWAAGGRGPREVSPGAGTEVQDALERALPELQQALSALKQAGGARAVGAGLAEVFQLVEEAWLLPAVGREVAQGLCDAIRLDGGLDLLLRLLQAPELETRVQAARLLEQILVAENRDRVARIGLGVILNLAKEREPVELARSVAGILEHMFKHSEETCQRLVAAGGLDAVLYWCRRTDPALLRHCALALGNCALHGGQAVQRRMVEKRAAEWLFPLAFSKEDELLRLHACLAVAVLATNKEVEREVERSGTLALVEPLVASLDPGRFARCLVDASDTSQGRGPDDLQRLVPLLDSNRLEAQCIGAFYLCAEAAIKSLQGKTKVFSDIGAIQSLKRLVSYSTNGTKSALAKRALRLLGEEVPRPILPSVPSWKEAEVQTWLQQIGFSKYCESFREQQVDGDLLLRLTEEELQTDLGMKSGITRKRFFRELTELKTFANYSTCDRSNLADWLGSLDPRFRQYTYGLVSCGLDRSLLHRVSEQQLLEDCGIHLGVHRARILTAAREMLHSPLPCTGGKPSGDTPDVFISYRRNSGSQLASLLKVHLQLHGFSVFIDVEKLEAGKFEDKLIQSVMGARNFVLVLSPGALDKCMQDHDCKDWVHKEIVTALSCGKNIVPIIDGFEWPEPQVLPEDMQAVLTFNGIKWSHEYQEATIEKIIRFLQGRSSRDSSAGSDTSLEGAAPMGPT
# [14] = hESC survival regulators, cell-based (AID 493140; call rule not given here;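 further: cells exposed to compounds for four days before counting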); details: human embryonic stem cell survival screen; stronger effect = higher value
# [15] = measured here: epithelial PC-3E GFP cell survival
# [16] = measured here: mesenchymal TEM4-18 mCherry cell survival
# [17] = stronger effect = lower value, cell number ratio, induced over uninduced
# [18] = measured here: relative caspase fold change +Dox/-Dox
# [19] = measured here: total cells with miR-34 induction, stronger effect = lower value
# [20] = measured here: total cells without miR-34 induction
# [21] = MELAS cybrid survival, CellTiter-Glo 48 h, stronger effect = higher value
# [22] = Rieske KO mouse fibroblast survival, CellTiter-Glo 72 h
smiles,measurement,setting,value
O=C(Oc1cccc2cccnc12)c1ccccc1,parasite load remaining,[1],41.2% (inactive)
same,viability,[1],102%
same,nuclear beta-catenin stimulation,[2]; at 10 µM,19.8% (inactive)
same,nuclear beta-catenin stimulation,"[2]; stimulation, at 2 µM",0.5%
same,insulin secretion stimulation,[3],-2.2% (inactive)
same,viability decrease,[4],23.6% (inactive)
same,tube area decrease,[5],-21.4% (inactive)
same,GLP1 secretion stimulation,[6],0.9% (inactive)
same,inhibition of viability,[7],27.1% (inactive)
same,viability decrease (inhibition),[8],22.8% [at 2 µM] (inactive)
same,viability decrease (inhibition),[9],-5.55% (inactive)
same,red/green cell ratio (normalised),[10],1 (inactive)
same,normalised cell number,[10]; [15],1.14
same,normalised cell number,[10]; [16],1.13
same,fold change,[11]; [17],0.805 (inactive)
same,fold change,[11]; [18],5.26
same,cell count,[11]; [19],10400
same,cell count,[11]; [20],12900
same,z-score,[12]; [21],0.276 (inactive)
same,z-score,[12]; [22],0.498
same,remaining NAD,[13],10 nM (inactive)
CC1CCc2c(N3CCC(O)CC3)c(F)cc3c(=O)c(C(=O)O)cn1c23 (stereo not drawn),parasite load remaining,[1],84.8% (inactive) and 5.38% (inactive)
same,viability,[1],88.5% and 76.5%
same,nuclear beta-catenin stimulation,[2]; at 10 µM,0% (inactive)
same,nuclear beta-catenin stimulation,"[2]; stimulation, at 2 µM",0.1%
same,insulin secretion stimulation,[3],1.15% (inactive)
same,viability decrease,[4],74.1% (active)
same,tube area decrease,[5],-22.8% (inactive)
same,GLP1 secretion stimulation,[6],4% (inactive)
same,inhibition of viability,[7],59% (active)
same,viability decrease (inhibition),[8],37.2% (inactive)
same,viability decrease (inhibition),[9],5.4% (inactive)
same,red/green cell ratio (normalised),[10],0.89 (inactive)
same,normalised cell number,[10]; [15],0.98
same,normalised cell number,[10]; [16],0.87
same,fold change,[11]; [17],0.9 (inactive) and 0.988 (inactive) and 0.927 (inactive)
same,fold change,[11]; [18],0.795 and 0.525 and 0.967
same,cell count,[11]; [19],8750 and 7880 and 9830
same,cell count,[11]; [20],9720 and 7980 and 10600
same,z-score,[12]; [21],-0.315 (inactive) and -0.705 (inactive) and 0.586 (inactive)
same,z-score,[12]; [22],-0.0888 and -0.895 and -0.392
same,remaining NAD,[13],10 nM (inactive)
O=S(=O)(O)NC1CCCCC1,nuclear beta-catenin stimulation,[2]; at 10 µM,0.2% (inactive)
same,nuclear beta-catenin stimulation,"[2]; stimulation, at 2 µM",0.3%
same,insulin secretion stimulation,[3],-1.6% (inactive)
same,viability decrease,[4],-5.65% (inactive)
same,tube area decrease,[5],-18.4% (inactive)
same,GLP1 secretion stimulation,[6],-0.8% (inactive)
same,inhibition of viability,[7],-5.4% (inactive)
same,viability decrease (inhibition),[8],8.9% (inactive)
same,viability decrease (inhibition),[9],1.3% (inactive)
same,red/green cell ratio (normalised),[10],0.89 (inactive)
same,normalised cell number,[10]; [15],0.95
same,normalised cell number,[10]; [16],0.84
same,fold change,[11]; [17],0.883 (inactive) and 0.898 (inactive)
same,fold change,[11]; [18],0.921 and 0.472
same,cell count,[11]; [19],8650 and 7930
same,cell count,[11]; [20],9790 and 8830
same,z-score,[12]; [21],-0.205 (inactive)
same,z-score,[12]; [22],-0.173
same,remaining NAD,[13],10 nM (inactive)
CN(C(=O)C(Cl)Cl)c1ccc(OC(=O)c2ccco2)cc1,survival,[14],6 (inactive)
same,parasite load remaining,[1],89.8% (inactive) and 59.5% (inactive)
same,viability,[1],98.9% and 106%
same,nuclear beta-catenin stimulation,[2]; at 10 µM,16.4% (inactive)
same,nuclear beta-catenin stimulation,"[2]; stimulation, at 2 µM",2.6%
same,insulin secretion stimulation,[3],0.3% (inactive)
same,viability decrease,[4],-11.8% (inactive)
same,tube area decrease,[5],13.6% (inactive)
same,GLP1 secretion stimulation,[6],0.9% (inactive)
same,inhibition of viability,[7],-9.5% (inactive)
same,viability decrease (inhibition),[8],4.3% (inactive)
same,viability decrease (inhibition),[9],-2.6% (inactive)
same,red/green cell ratio (normalised),[10],1.01 (inactive)
same,normalised cell number,[10]; [15],0.98
same,normalised cell number,[10]; [16],0.99
same,fold change,[11]; [17],0.855 (inactive) and 0.819 (inactive)
same,fold change,[11]; [18],1.35 and 4.27
same,cell count,[11]; [19],9270 and 10300
same,cell count,[11]; [20],10800 and 12500
same,z-score,[12]; [21],0.57 (inactive)
same,z-score,[12]; [22],-0.472
same,remaining NAD,[13],10 nM (inactive)

# — PubChem BioAssay
